Results taken from publication PMC7862700, “An all-to-all approach to the identification of sequence-specific readers for epigenetic DNA modifications on cytosine”.

Tests used:
Test in all cases: DAPPL (digital affinity profiling via proximity ligation, sequencing); 10 mM Tris-HCl pH 7.5, 50 mM NaCl, 1 mM DTT, 4% glycerol, room temperature, 30 min; GST-TFs on glutathione beads, 16-mer random dsDNA library, 0.1% formaldehyde crosslink after washing; high values mean tight binding
FLI1 = target: T1, FLI1 (Homo sapiens, UniProt Q01543 1-452); settings: protein: recombinant; tags: N-terminal GST; dsDNA, one strand shown
T1 sequence: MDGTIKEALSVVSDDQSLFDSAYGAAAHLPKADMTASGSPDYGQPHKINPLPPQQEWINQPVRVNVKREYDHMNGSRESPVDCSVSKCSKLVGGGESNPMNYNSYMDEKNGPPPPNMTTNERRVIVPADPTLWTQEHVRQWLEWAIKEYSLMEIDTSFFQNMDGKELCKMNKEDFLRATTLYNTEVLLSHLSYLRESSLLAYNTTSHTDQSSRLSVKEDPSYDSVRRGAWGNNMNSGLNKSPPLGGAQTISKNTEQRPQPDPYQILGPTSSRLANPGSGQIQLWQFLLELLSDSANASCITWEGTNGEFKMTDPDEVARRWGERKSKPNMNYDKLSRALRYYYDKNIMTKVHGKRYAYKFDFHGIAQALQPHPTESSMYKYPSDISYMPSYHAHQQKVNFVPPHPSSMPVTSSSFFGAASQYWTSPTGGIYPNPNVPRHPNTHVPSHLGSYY
Outline: (§1)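 Beads coated with glutathione captured GST-fused human transcription factors that had been expressed in yeast, and the factors were then given DNA barcodes and pooled with a tag-only sample. The pools were incubated with 200 nmole of a random double-stranded 16-mer DNA library in Tris/NaCl/DTT/glycerol buffer for 30 min at room temperature, washed, crosslinked with 0.1% formaldehyde and proximity-ligated with BsaI/T4 ligase at 37 °C for 1 h. PCR amplification and Illumina NextSeq500 sequencing came last. Binding signal is each hexamer's read frequency for a factor divided by its frequency for the tag-only sample.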

ELK1 = target: T2, ELK1 (Homo sapiens, UniProt P19419 1-428); settings: protein: recombinant; tags: N-terminal GST; dsDNA, one strand shown
T2 sequence: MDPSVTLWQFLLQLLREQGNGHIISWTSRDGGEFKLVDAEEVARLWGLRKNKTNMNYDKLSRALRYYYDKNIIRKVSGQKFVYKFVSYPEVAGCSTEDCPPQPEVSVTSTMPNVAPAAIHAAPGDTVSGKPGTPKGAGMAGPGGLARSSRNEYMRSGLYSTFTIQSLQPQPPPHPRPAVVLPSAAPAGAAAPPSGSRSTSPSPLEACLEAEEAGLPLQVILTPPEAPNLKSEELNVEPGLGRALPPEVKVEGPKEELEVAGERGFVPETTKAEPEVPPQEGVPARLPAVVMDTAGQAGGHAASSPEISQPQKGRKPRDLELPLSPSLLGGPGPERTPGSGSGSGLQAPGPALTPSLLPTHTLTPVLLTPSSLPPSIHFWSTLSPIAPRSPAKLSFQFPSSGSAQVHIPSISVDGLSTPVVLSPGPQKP
Outline: as §1

GABPA = target: T3, GABPA (Homo sapiens, UniProt Q06546 1-454); settings: protein: recombinant; tags: N-terminal GST; dsDNA, one strand shown
T3 sequence: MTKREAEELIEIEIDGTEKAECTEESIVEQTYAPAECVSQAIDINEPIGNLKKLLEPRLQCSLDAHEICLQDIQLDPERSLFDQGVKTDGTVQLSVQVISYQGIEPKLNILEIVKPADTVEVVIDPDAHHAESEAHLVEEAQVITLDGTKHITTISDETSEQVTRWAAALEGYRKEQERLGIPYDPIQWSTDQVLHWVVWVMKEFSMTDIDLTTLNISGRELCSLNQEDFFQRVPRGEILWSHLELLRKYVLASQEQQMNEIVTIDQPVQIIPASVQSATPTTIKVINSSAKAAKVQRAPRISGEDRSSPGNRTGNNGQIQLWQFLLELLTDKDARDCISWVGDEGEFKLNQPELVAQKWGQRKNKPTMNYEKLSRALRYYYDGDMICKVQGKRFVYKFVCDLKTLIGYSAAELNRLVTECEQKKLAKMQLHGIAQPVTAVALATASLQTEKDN
Outline: as §1

ERG = target: T4, ERG (Homo sapiens, UniProt P11308 1-479); settings: protein: recombinant; tags: N-terminal GST; dsDNA, one strand shown
T4 sequence: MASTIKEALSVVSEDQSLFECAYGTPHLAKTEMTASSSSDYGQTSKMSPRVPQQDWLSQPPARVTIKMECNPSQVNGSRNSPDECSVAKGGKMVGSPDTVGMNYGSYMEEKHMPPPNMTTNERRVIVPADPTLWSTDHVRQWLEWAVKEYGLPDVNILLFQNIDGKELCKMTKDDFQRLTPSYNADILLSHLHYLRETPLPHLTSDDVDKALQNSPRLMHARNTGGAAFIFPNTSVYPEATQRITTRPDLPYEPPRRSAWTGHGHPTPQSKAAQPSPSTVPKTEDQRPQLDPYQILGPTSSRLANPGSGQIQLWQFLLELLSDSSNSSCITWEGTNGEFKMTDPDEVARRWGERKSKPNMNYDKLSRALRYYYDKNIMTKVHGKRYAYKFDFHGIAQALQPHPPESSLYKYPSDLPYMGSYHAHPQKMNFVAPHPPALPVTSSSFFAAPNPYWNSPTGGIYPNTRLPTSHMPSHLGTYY
Outline: as §1

ELF1 = ELF1 (Homo sapiens, UniProt P32519 1-619); settings: protein: recombinant; tags: N-terminal GST; dsDNA, one strand shown
ELF1, sequence (P32519 whole entry): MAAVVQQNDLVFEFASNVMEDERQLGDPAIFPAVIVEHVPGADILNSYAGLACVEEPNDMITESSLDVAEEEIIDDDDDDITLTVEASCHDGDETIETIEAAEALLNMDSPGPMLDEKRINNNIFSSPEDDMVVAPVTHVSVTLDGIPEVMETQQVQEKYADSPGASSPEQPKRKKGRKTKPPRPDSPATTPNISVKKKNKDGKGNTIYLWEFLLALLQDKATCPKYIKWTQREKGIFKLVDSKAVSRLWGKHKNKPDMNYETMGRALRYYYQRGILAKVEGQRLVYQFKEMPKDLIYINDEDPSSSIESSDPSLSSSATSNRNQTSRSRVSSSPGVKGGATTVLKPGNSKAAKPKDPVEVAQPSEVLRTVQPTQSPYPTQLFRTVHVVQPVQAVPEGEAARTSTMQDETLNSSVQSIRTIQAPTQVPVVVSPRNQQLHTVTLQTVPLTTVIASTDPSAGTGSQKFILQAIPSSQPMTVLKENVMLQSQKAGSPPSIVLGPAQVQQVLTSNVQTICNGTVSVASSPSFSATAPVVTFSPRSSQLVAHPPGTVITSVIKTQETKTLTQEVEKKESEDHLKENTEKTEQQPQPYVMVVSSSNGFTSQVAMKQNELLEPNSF
Outline: as §1

EHF = target: T5, EHF (Homo sapiens, UniProt Q9NZC4 1-300); settings: protein: recombinant; tags: N-terminal GST; dsDNA, one strand shown
T5 sequence: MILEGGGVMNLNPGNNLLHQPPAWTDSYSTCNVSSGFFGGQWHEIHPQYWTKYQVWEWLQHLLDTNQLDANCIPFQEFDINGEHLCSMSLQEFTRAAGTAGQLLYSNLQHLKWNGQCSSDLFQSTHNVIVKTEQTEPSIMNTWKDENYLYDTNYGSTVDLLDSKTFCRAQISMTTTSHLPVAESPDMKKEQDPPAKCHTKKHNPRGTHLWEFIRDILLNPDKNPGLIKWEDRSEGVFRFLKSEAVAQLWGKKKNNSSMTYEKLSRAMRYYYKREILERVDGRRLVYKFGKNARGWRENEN
Outline: as §1

SPI1 = SPI1 (Homo sapiens, UniProt P17947 1-270); settings: protein: recombinant; tags: N-terminal GST; dsDNA, one strand shown
Outline: as §1

SPIB = SPIB (Homo sapiens, UniProt Q01892 1-262); settings: protein: recombinant; tags: N-terminal GST; dsDNA, one strand shown
SPIB, sequence (Q01892 whole entry): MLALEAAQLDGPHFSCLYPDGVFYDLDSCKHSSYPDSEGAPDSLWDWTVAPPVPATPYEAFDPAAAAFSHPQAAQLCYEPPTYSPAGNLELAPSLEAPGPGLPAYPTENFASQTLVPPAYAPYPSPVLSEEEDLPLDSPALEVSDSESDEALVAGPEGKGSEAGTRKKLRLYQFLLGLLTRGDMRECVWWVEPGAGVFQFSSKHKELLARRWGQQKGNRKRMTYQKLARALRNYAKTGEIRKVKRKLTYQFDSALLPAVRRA
Outline: as §1

ELK3 = target: T6, ELK3 (Homo sapiens, UniProt P41970 1-407); settings: protein: recombinant; tags: N-terminal GST; dsDNA, one strand shown
T6 sequence: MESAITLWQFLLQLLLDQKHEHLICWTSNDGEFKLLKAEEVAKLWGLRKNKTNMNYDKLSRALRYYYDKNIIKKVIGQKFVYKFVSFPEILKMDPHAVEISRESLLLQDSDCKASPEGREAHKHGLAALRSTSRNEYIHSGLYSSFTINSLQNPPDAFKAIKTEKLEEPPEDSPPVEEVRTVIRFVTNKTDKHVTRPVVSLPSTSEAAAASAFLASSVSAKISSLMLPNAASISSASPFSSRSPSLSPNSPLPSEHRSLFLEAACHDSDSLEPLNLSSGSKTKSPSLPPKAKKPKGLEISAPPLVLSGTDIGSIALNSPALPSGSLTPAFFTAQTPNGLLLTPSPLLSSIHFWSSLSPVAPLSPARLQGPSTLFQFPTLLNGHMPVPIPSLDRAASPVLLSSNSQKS
Outline: as §1

FEV = target: T7, FEV (Homo sapiens, UniProt Q99581 1-238); settings: protein: recombinant; tags: N-terminal GST; dsDNA, one strand shown
T7 sequence: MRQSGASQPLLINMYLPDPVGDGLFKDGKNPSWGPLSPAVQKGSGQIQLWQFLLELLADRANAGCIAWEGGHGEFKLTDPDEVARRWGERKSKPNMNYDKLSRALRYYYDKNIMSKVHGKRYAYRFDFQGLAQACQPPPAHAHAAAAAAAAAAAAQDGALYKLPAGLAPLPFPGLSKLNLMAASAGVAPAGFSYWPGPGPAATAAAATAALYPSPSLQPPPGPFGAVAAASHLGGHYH
Outline: as §1

ETV5 = ETV5 (Homo sapiens, UniProt P41161 1-510); settings: protein: recombinant; tags: N-terminal GST; dsDNA, one strand shown
ETV5, sequence (P41161 whole entry): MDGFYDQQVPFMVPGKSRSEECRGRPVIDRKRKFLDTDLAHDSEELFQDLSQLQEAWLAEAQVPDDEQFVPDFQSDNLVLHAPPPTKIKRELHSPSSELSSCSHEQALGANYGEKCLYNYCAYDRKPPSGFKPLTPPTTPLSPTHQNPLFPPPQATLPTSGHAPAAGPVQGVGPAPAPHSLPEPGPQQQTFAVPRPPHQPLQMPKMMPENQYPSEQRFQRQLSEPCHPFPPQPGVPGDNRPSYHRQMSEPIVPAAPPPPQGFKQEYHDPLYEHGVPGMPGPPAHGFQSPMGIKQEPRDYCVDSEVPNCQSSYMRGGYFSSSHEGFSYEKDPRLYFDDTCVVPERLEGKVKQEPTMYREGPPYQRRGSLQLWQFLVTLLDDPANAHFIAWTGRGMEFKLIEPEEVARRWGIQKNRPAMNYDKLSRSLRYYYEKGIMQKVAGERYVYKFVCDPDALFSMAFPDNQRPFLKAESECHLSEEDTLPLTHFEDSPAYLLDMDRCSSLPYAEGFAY
Outline: as §1

HSF1 = HSF1 (Homo sapiens, UniProt Q00613 1-529); settings: protein: recombinant; tags: N-terminal GST; chain copies: 3; dsDNA, one strand shown
HSF1, sequence (Q00613 whole entry): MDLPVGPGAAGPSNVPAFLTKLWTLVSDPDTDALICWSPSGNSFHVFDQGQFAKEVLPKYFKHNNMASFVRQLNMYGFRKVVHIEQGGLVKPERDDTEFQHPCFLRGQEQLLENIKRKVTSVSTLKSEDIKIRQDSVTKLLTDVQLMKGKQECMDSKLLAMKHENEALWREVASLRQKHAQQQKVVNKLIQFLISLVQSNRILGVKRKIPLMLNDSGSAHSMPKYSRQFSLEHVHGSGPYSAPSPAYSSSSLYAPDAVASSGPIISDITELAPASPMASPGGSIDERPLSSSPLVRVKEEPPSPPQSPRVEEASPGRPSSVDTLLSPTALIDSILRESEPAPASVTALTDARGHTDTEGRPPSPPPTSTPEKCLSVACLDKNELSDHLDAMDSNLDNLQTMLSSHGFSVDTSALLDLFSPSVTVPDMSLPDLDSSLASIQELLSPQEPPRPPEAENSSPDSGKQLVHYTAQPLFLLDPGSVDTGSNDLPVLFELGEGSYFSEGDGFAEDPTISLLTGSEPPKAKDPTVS
Outline: as §1

SPIC = target: T8, SPIC (Homo sapiens, UniProt Q8N5J4 1-248); settings: protein: recombinant; tags: N-terminal GST; dsDNA, one strand shown
T8 sequence: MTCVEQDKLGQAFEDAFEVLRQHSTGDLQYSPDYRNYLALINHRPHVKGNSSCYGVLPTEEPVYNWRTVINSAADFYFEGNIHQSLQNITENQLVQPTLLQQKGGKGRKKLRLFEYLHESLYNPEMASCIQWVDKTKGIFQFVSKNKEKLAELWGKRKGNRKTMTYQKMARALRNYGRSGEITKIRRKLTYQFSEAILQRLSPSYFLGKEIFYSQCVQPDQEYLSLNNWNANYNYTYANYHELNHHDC
Outline: as §1

ELF4 = ELF4 (Homo sapiens, UniProt Q99607 1-663); settings: protein: recombinant; tags: N-terminal GST; dsDNA, one strand shown
ELF4, sequence (Q99607 whole entry): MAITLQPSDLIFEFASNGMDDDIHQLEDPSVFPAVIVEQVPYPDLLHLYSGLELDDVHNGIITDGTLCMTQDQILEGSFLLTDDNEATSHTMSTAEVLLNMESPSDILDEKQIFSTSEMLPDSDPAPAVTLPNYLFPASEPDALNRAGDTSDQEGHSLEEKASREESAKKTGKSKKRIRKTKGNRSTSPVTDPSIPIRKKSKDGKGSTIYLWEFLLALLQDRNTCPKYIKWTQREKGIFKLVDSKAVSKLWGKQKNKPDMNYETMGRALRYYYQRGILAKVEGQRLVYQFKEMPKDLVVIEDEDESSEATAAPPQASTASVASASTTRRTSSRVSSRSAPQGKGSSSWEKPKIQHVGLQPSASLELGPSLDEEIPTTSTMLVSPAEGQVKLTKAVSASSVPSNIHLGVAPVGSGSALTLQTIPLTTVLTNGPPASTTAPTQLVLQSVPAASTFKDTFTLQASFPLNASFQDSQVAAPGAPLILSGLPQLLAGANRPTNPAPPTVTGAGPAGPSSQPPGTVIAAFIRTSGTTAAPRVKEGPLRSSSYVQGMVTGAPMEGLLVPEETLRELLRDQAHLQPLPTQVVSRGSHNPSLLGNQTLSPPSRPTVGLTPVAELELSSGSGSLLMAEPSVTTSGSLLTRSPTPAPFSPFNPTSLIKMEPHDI
Outline: as §1

ELK4 = target: T9, ELK4 (Homo sapiens, UniProt P28324-2 1-405); settings: protein: recombinant; tags: N-terminal GST; dsDNA, one strand shown
T9 sequence: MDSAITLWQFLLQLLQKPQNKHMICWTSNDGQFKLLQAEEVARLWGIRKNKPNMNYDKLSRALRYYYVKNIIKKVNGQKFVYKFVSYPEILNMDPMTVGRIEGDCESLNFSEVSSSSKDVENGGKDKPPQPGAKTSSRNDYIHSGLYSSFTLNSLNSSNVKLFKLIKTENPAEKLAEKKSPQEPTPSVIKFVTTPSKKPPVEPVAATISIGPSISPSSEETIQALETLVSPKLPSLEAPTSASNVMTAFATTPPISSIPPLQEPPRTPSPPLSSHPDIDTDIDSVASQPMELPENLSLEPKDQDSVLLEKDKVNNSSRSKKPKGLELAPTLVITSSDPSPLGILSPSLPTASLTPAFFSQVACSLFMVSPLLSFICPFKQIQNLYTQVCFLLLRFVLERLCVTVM
Outline: as §1

ETV2 = target: T10, ETV2 (Homo sapiens, UniProt O00321 1-342); settings: protein: recombinant; tags: N-terminal GST; dsDNA, one strand shown
T10 sequence: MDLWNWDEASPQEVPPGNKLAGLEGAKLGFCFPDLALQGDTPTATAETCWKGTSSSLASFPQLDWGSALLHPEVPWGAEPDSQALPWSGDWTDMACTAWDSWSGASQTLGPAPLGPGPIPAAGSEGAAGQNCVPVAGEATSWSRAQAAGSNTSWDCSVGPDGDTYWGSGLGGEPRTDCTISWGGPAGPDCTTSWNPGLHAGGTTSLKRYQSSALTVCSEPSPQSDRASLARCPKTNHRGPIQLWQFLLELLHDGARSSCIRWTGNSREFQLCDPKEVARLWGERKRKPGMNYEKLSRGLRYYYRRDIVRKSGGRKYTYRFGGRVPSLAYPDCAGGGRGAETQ
Outline: as §1

ELF3 = target: T11, ELF3 (Homo sapiens, UniProt P78545 1-371); settings: protein: recombinant; tags: N-terminal GST; dsDNA, one strand shown
T11 sequence: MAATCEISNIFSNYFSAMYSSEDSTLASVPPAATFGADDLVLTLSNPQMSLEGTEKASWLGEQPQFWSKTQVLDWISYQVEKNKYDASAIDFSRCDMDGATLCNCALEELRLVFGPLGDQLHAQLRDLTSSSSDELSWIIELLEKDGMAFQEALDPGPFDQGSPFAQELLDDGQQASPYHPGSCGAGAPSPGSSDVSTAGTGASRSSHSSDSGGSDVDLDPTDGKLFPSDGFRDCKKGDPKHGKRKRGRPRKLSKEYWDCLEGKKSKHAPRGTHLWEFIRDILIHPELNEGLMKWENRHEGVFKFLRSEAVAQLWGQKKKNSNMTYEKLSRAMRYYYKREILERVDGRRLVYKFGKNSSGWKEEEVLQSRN
Outline: as §1

CRX = CRX (Homo sapiens, UniProt O43186 1-299); settings: protein: recombinant; tags: N-terminal GST; dsDNA, one strand shown
CRX, sequence (O43186 whole entry): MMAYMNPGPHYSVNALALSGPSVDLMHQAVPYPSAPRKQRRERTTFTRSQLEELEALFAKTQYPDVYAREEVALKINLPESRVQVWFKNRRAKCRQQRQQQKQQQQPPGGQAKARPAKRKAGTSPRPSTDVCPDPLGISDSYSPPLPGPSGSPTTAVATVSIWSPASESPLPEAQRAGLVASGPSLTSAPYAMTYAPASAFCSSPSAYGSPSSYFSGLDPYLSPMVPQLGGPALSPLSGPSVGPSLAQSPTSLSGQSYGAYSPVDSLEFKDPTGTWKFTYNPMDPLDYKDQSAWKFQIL
Outline: as §1

ETV1 = ETV1 (Homo sapiens, UniProt P50549 1-477); settings: protein: recombinant; tags: N-terminal GST; dsDNA, one strand shown
ETV1, sequence (P50549 whole entry): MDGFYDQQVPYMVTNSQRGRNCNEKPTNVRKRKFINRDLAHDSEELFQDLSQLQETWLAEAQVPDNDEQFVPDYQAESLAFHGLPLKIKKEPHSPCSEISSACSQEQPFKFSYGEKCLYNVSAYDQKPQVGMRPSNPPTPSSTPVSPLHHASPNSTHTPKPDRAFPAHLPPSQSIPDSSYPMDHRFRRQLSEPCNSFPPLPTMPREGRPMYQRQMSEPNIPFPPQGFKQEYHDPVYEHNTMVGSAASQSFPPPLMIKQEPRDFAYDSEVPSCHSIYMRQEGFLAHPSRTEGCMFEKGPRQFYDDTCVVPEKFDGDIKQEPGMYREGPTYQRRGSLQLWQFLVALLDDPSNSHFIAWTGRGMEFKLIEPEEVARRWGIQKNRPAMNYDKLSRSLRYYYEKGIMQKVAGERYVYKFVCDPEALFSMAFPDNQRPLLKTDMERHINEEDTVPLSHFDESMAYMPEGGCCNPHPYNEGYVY
Outline: as §1

Sequence: ATTGAC
- binding signal (FLI1): 1.18 fold enrichment (6-mer frequency, TF over GST control)
- binding signal (ELK1): 1.21 fold enrichment (6-mer frequency, TF over GST control)
- binding signal (GABPA): 1.22 fold enrichment (6-mer frequency, TF over GST control)
- binding signal (ERG): 1.19 fold enrichment (6-mer frequency, TF over GST control)
- binding signal (ELF1): 1.19 fold enrichment (6-mer frequency, TF over GST control)
- binding signal (EHF): 1.22 fold enrichment (6-mer frequency, TF over GST control)
- binding signal (SPI1): 1.14 fold enrichment (6-mer frequency, TF over GST control)
- binding signal (SPIB): 1.2 fold enrichment (6-mer frequency, TF over GST control)
- binding signal (ELK3): 1.16 fold enrichment (6-mer frequency, TF over GST control)
- binding signal (FEV): 1.18 fold enrichment (6-mer frequency, TF over GST control)
- binding signal (ETV5): 1.17 fold enrichment (6-mer frequency, TF over GST control)
- binding signal (HSF1): 1.01 fold enrichment (6-mer frequency, TF over GST control)
- binding signal (SPIC): 1.11 fold enrichment (6-mer frequency, TF over GST control)
- binding signal (ELF4): 1.15 fold enrichment (6-mer frequency, TF over GST control)
- binding signal (ELK4): 1.34 fold enrichment (6-mer frequency, TF over GST control)
- binding signal (ETV2): 1.38 fold enrichment (6-mer frequency, TF over GST control)
- binding signal (ELF3): 1.19 fold enrichment (6-mer frequency, TF over GST control)
- binding signal (CRX): 1.11 fold enrichment (6-mer frequency, TF over GST control)
- binding signal (ETV1): 1.1 fold enrichment (6-mer frequency, TF over GST control)
